Assay outcomes deposited in PubChem BioAssay by National Center for Advancing Translational Sciences (NCATS).
The entries come from a sample that favours hits as a whole.
HT1080NT lethal: kills 2HG-producing HT-1080-NT fibrosarcoma cells. HT-1080-NT fibrosarcoma viability, CellTiter-Glo ATP luminescence, 48 h. 360,000 compounds, 1.6% hits. AID 686970. Potency, µM (doses to about 46.1 µM), for inactives: at the top dose activity, negative = less viability, hits mostly cytotoxic;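 further: NT is the 2HG producing partner of a matched IDH1 knockdown line; potency means the concentration at half of the fitted maximal effect; 0% = DMSO-treated cells and -100% = media-only wells without cells; nearly all actives have a fitted effect of over 55% in size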
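Viability by CellTiter-Glo luminescence after 48 h compound exposure at 37C of HT-1080-NT cells (750/well, RPMI, 5% FBS). % activity scaled between DMSO wells and medium-only wells, then curve-fitted and categorized by curve class.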
12-LOX inh: inhibitors of human 12S-lipoxygenase ALOX12; 580,000 compounds, 1.1% hits; P18054; Potency, µM (series often up to 108 µM), inactives show top-dose activity change, negative = inhibition, hits mostly inhibitors; purified 12hLO, xylenol orange hydroperoxide absorbance; AID 1671190; further: potency means the concentration at half of the fitted maximal effect
Target sequence (P18054 whole entry, looked up): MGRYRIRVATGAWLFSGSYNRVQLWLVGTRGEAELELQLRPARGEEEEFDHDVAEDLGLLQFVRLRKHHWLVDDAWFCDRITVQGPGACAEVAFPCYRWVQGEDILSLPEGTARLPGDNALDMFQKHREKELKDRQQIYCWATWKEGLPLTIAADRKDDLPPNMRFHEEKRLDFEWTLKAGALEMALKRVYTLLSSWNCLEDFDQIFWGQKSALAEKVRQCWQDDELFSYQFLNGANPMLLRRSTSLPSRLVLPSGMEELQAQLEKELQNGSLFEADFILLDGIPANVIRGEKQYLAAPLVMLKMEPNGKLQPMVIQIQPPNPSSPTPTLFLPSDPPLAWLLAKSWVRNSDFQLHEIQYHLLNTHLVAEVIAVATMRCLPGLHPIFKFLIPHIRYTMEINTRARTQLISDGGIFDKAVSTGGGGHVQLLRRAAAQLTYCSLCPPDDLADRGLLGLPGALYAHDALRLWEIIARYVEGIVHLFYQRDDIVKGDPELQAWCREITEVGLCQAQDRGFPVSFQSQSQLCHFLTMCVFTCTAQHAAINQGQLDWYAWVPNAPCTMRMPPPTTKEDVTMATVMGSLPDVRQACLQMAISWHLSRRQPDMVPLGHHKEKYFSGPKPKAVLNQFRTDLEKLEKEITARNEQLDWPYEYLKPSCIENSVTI
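Purified human 12hLO (150 nM final) in 25 mM Hepes, 0.01% Triton X-100, pH 7.0 was preincubated 15 min at room temperature with compound. Then 40 uM arachidonic acid was added, 30 min. Hydroperoxide was read by Fe-XO absorbance ratio 573/405 nm.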
TDP1 cell noCPT: qHTS for Inhibitors of human tyrosyl-DNA phosphodiesterase 1 (TDP1): qHTS in cells in absence of CPT. Potency, µM (series often up to 46.2 µM), without a hit: at the top dose activity change, negative = growth inhibition, hits mostly inhibitors. AID 686978, 2013. 420,000 compounds, 15% hits. DT40 Tdp1-/- hTDP1 cells, no CPT, ATP luminescence, 48 h; further: potency means the concentration at half of the fitted maximal effect; nearly all actives have a fitted effect of over 55% in size
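Stably hTDP1-transfected Tdp1-null chicken DT40 cells were treated with library compounds minus camptothecin and grown for at least 48 hr at 37 °C, after which cellular ATP was quantified by luminescence.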
TDP1 cell CPT: growth inhibition of DT40 Tdp1-/-;hTDP1 cells with camptothecin (screen for TDP1 inhibitors); chicken DT40 Tdp1-/-;hTDP1 cells + 20 nM CPT, ATP luminescence, 48 h; Potency, µM (series often up to 46.2 µM), for inactives: at the highest dose activity change, negative = growth inhibition, actives largely listed as inhibitors; 420,000 compounds, 12% hits; further: potency means the concentration at half of the fitted maximal effect; nearly all actives have a fitted effect of over 55% in size
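Chicken DT40 Tdp1-/- cells stably complemented with human TDP1 were seeded at 400 cells/well in medium containing 20 nM camptothecin, exposed to pin-transferred compounds, and grown at 37 °C for at least 48 hr. Viability was read as ATP luminescence.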
IL1B secr inh: inflammasome signaling inhibition, IL-1 beta readout; THP-1 LPS/ATP IL-1B secretion, AlphaLISA, 16 h; stronger effect = lower value; activity change, % at 57.5 µM; 360,000 compounds, 4.7% hits; AID 743279; in the data active means activity change below about -50%; inconclusive means mostly about -30% to -49%
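Secreted IL-1B measured by AlphaLISA bead assay after 16 h compound exposure of THP-1 cells; compounds (final up to 57.5 uM) added 1 h before LPS (250 ng/mL) and ATP (1.25 mM) stimulation; lower signal means less secretion.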
HT1080 IDH1KD tx: kills HT-1080 cells with IDH1 knockdown; HT-1080 IDH1 knockdown viability, ATP luminescence, 48 h; AID 686971; Potency, µM (doses to about 46.1 µM), without a hit: at the highest dose activity, negative = toxicity, hits mostly cytotoxic; 360,000 compounds, 2% hits;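 further: potency means the concentration at half of the fitted maximal effect; 0% = DMSO wells and -100% = cell-free medium wells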
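Using the IDH1-knockdown HT-1080 line run in the same batch and compound series as the NT line, viability after 48 h at 37 °C was determined by CellTiter-Glo luminescence and expressed as % activity.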
* = called active by the depositor; u = inconclusive; x = not tested or not shown; ! = repeats disagree; [ ] = remark or other dose. Unless noted, the call rests on the fitted dose curve; in most records, active means well fitted curve in the direction sought with a large enough effect; inconclusive means small, poorly fitted or top-dose-only effect, or another doubt; inactive means no such curve, though single readings can be large; an effect the other way counts as inactive or inconclusive. Unless noted, on the % scale 0 is the no-effect control and ±100 the full control effect.

SMILES | HT1080NT lethal | 12-LOX inh | TDP1 cell noCPT | TDP1 cell CPT | IL1B secr inh | HT1080 IDH1KD tx
COCCNc1nc(NCCOC)c2sc(-c3ccccc3)cc2n1 | -11% | -12% | 26µM* | 26µM* | x | -4%
COCc1nnc(NC(=O)Cn2ccc3ccc(F)cc32)s1 | x | 2% | x | x | x | x
CCN(CC)c1cc(C)c2cc(NC(=O)c3cc(OC)cc(OC)c3)ccc2n1 | x | -16% | u | u | x | x
COc1ccccc1-c1cnc(C(O)c2ccc(F)c(C)c2)[nH]1 (configuration not stated) | 2% | 12% | -30% | u | 19 | 3%
CC(=O)Nc1ccc(-c2csc(NC(=O)Cc3cccc(F)c3)n2)cc1 | u | -16% | 23µM* | u | u | u
COc1ccc(-c2cc(C(F)(F)F)nc(N3CCN(C)CC3)n2)cc1 | u | u | 16µM* | u | -65* | u
COc1ccc(/C=N/NC(=O)CCC(=O)Nc2ccccc2)cc1OC | -12% | 5% | -23% | -4% | -5 | 0%
CC1CCN(CCn2c(=S)[nH]c3ccccc3c2=O)CC1 | 11% | 0% | 1% | 36% | -4 | 1%
Cc1ccccc1C(=O)NNC(=S)Nc1cccc(C(F)(F)F)c1 | u | u | 23µM* | u | -2 | u
COc1cc(C2N=C(N)Nc3nc4ccccc4n32)ccc1OCC(=O)O (configuration not stated) | x | -27% | 3% | 4% | x | x
Nc1scc2c(C(=O)N/N=C/c3ccc(Cl)cc3)nn(-c3ccccc3)c(=O)c12 | -1% | 6.3µM* | 7.3µM* | 8.2µM* | -19 | -2%
COc1ccc(C(=O)NC(=S)Nc2cccc3ncccc23)cc1[N+](=O)[O-] | -15% | 0% | u | -26% | -6 | -11%
CCOC(=O)c1nnc(-c2ccc(C)cc2)nc1Sc1cccc(Cl)c1 | 1% | 0% | u | 9.2µM* | 1 | 11%
COc1ccc(-c2oc3ccccc3c(=O)c2O)cc1OC | x | x | -29% | -28% | x | x
CC(C)OCCCNC(=S)NC1CCCC1 | x | 35µM* | x | x | x | x
COc1ccc(CN(C)CC(O)COc2ccc(-c3ccccc3)cc2)cc1OC (configuration not stated) | u | u | u | 18µM* | -71* | 21µM*
COc1ccccc1NC(=O)Nc1nc(CC(=O)Nc2ccc(F)cc2)cs1 | 11% | 1% | 16µM* | u | -16 | 6%
Cc1cc(NCc2ccccc2)n2ncc(-c3ccccc3)c2n1 | -22% | 2% | u | -2% | -29 | -26%
O=C(/C=C/c1c(F)cccc1Cl)Nc1ncccn1 | 12% | -39% | 0% | 1% | -8 | 10%
COc1cc(C(=O)NCC2(c3ccccc3)CC2)cc(OC)c1OC | x | -23% | x | x | x | x
CCNc1oc(-c2ccccc2F)nc1S(=O)(=O)c1ccccc1 | -1% | x | -10% | 2% | -21 | -5%
CCOc1ccc(-n2nc3ccc(NC(=O)COc4ccccc4C)cc3n2)cc1 | x | -7% | 18µM* | u | x | x
COC(=O)c1sc(NC(=O)C2c3ccccc3Oc3ccccc32)c(C#N)c1C | x | 1% | x | x | x | x
COc1ccc(-c2noc(CC3CCN(C(=O)c4ccc(OC)cc4OC)CC3)n2)cc1 | x | 11% | x | x | x | x
Cc1ccc(C(=O)Nc2ccc(Cc3ccncc3)cc2)cc1[N+](=O)[O-] | 1% | u | 21µM* | 21µM* | u | -13%
SMILES | HT1080NT lethal | 12-LOX inh | TDP1 cell noCPT | TDP1 cell CPT | IL1B secr inh | HT1080 IDH1KD tx
CCOC(=O)c1ccc(NC(=O)CC2CCCCN(C)C2=O)cc1 (configuration not stated) | x | 28% | x | x | x | x
Cc1cccc(N2CCN(c3ccc4cc(S(=O)(=O)N5CCCCC5)ccc4n3)CC2)c1C | 3% | -2% | 12µM* | 12µM* | 43 | 15%
CCCS(=O)(=O)N1CCCC(C(=O)N2CCC(Cc3ccccc3)CC2)C1 (configuration not stated) | 5% | 0% | 15µM* | u | -21 | 0%
C=CCOC(=O)C1=C(C)NC(=O)NC1c1cn(-c2ccccc2)nc1-c1cccs1 (configuration not stated) | u | u | u | u | -20 | 10µM*
CCc1ccc(C2=NN(CCC(=O)NC(C)CCc3ccccc3)C(=O)CC2)cc1 (configuration not stated) | -17% | 1% | u | u | -52* | -13%
CCC(C)Sc1ccc([C@H]2N[C@@](Cc3ccccc3)(C(=O)OC)[C@H]3C(=O)N(CC)C(=O)[C@@H]23)cc1OC (some centres not stated) | 12% | -7% | 21µM* | u | -18 | -3%
CS(=O)(=O)N(CC(=O)Nc1cc(C(F)(F)F)ccc1Cl)Cc1ccccc1 | x | -6% | x | x | x | x
COc1ccccc1N1CCN(C(=O)c2sc3ncn(CC(=O)N4CCC(C)CC4)c(=O)c3c2C)CC1 | -22% | -8% | 1.8µM* | u | 19 | -13%
CCCCCc1ccc(-c2cn(CC3CCCCC3)nn2)cc1 | 16% | 8% | 8.9µM* | u | 12 | 13%
CCOC(=O)c1ccccc1NC(=O)Cn1c(=O)n(CCC(=O)NCc2ccccc2OC)c(=O)c2ccccc21 | x | -17% | 16µM* | u | x | x
O=c1[nH]c(/C=C\c2ccc(O)cc2)nc(O)c1[N+](=O)[O-] | 8% | u | 14% | -13% | 0 | 13%
CCN(CC)CCN(C(=O)/C=C/c1cccs1)c1nc2ccc(OC)cc2s1 | 1% | -14% | 0% | 2% | 11 | 1%
COCCN(CC1CCN(Cc2ccccc2F)CC1)C(=O)c1ccc(OC)cc1OC | x | 13% | x | x | x | x
COc1ccc2nc(-c3ccccc3)[nH]c2c1 | -14% | 0% | u | u | 10 | -24%
Cc1cccc(N2CCN(C(=O)Cn3cnc4sc(C)c(S(=O)(=O)N5CCN(c6ncccn6)CC5)c4c3=O)CC2C)c1 (configuration not stated) | x | u | 15µM* | 16µM* | x | x
CCC(=O)NC(c1ccc([N+](=O)[O-])cc1)c1c(O)ccc2ccccc12 (configuration not stated) | u | -15% | u | 20µM* | u | u
COc1cccc(C(=O)NC2CCN(c3nc4ncccc4o3)CC2)c1 | x | 2% | x | x | x | x
